Data reported in ChEMBL document CHEMBL3988442, “University of Dundee, Small-Polar-MMV Screening Library” (2021).
Out of some 48,000 compounds screened, about 13,000 (27%) showed an effect of 50% or more. The list shows a part of the results.

The molecules below were run on Wolbachia pipientis (assay: Anti-Wolbachia Cell-Based Screen). Conditions: 5 µM.
Format: functional
Parameters: scale not given: in the data most compounds retested in dose-response had high values

Row | SMILES | Percent Effect [%]
1 | Cc1cc(C)n(CC2CCCCN2CCCS(N)(=O)=O)n1 (stereo not given) | 6.399
2 | O=C(Cc1csc(-c2ccccc2F)n1)NCc1ccc(C(=O)O)cc1 | 91.75
3 | Cc1ccc(CC(=O)N2CSCC2C(=O)N(C)Cc2ccco2)o1 (stereo not given) | 8.524
4 | CNc1cncc(C2CCCN2C(=O)CCn2ccnc2)n1 (stereo not given) | 78.35
5 | O=C(C1CC(=O)N(c2ccccc2Br)C1)N1CCCCCC1 (stereo not given) | 6.985
6 | Cc1c[nH]c(C2CN(Cc3ccccc3C(=O)O)CCO2)n1 (stereo not given) | 102.8
7 | CC(=O)c1c[nH]c(C(=O)N2CCN(C(C(N)=O)c3ccccc3)CC2)c1 (stereo not given) | -4.109
8 | Cc1nc(C)n(CC2CN(c3ncccc3C#N)CCO2)n1 (stereo not given) | 109.9
9 | Cn1cc(C(=O)N2CCOc3ccccc32)ccc1=O | -9.078
10 | CNCC(=O)N[C@H]1CN(c2nc(C)c3c(n2)CCCC3)C[C@@H]1C1CC1 | -22.84
11 | CCCC(=O)NC1CCCN(C(=O)c2ccc(C)nc2)C1 (stereo not given) | -3.666
12 | CN[C@@H](CO)C(=O)NCc1cc2n(n1)CCCN(C1CCCCC1)C2 | 120.8
13 | Cl.OC1(Cn2ccc3ncccc32)CCN(Cc2ccccc2F)CC1 | 103.8
14 | CCn1cc(S(=O)(=O)N2CCCCCC2c2cc(C)no2)cn1 (stereo not given) | 176.5
15 | O=C1NC[C@@]2(C(=O)O)CN(Cc3cccc(C(F)(F)F)c3)C[C@@H]12 | -16.76
16 | CCCc1cc(C(=O)NCCCn2nnc3ccccc32)no1 | 2.161
17 | CS(=O)(=O)CCNCc1ccc(OCc2cscn2)cc1 | -7.403
18 | Cc1n[nH]c(C2CN(C(=O)Cn3ccccc3=O)CCO2)n1 (stereo not given) | -1.768
19 | O=C(O)C(F)(F)F.O=C(O)C(F)(F)F.c1csc(CN2Cc3nc(CN4CCCC4)oc3C2)c1 | 109.9
20 | c1cc2c(c(-c3cc(N4CCOCC4)ncn3)c1)CCNC2 | 6.934
21 | Cc1ncc(C)c(N2CCC(Cc3ccc(Cl)cc3)(C(=O)O)CC2)n1 | -13.5
22 | Cc1nc(C)c(C(=O)N2CCCC2c2nnc3n2CCCCC3)s1 (stereo not given) | 13.74
23 | CC(C)(C)OC(=O)N1CCC[C@H](NCC2=CCCOC2)C1 | -0.302
24 | CCOC(=O)c1n[nH]cc1CN1CCOC(Cc2ccc(OC)cc2)C1 (stereo not given) | -36.24
25 | CN1C(=O)CCc2cc(NC(=O)C3CC3)ccc21 | -10.85
26 | CC(C)(Oc1ccc(C(N)=O)cc1)C(=O)N(CCC#N)CC1CCCO1 (stereo not given) | 108.9
27 | O=S(=O)(c1cccnc1)N1CCN(CCn2ccnc2)CC1 | 2.586

Row | SMILES | Percent Effect [%]
28 | COc1ccc(CN2C[C@@H](CN(C)C)[C@@H](CO)C2)cc1OC | 17.76
29 | CCc1cc(N2CCC(N[C@@H]3CS(=O)(=O)C[C@H]3O)CC2)nc(N(C)C)n1 | -8.378
30 | CN1CC(c2ccccc2)CC12CCN(C(=O)c1ccc(F)cc1)CC2 (stereo not given) | -4.742
31 | O=C(O)C1(Cc2ccc(F)cc2F)CCCN(Cc2ccncc2)C1 (stereo not given) | 1.95
32 | NC(=O)c1ccc(CNC(=O)NCc2cc[nH]n2)cc1 | 0.637
33 | Cl.Cn1cnc2c(-c3ccccc3)nc(C3CCNCC3)cc21 | -35.46
34 | Cc1nocc1C(=O)N1CCc2c(CN(C)C)nn(C)c2C1 | 93.65
35 | Cc1cc(C(=O)N2CC[C@H]3[C@@H]2CCC(=O)N3c2ccccc2)no1 | -22.73
36 | Cc1c(C(=O)N[C@H]2CN(CCS(C)(=O)=O)C[C@@H]2C2CC2)cnn1C | 4.067
37 | O=C(CC1CCCC1)N1CCOC(c2nc(-c3ncccn3)no2)C1 (stereo not given) | 86.32
38 | Cc1nccc(-c2ccccc2)c1C(=O)N1CC[C@](C)(O)[C@H](C)C1 | -6.254
39 | COc1ccc(-c2noc([C@@H](C)NS(=O)(=O)CC(C)C)c2C(=O)O)cc1 | -11.95
40 | CCN(Cc1cnn(CC)c1)C(=O)Cn1c(=O)c(C)nc2ccccc21 | -5.598
41 | CC(CNC(=O)c1cccc(C#N)c1)N1CCc2ccccc21 (stereo not given) | -2.298
42 | Cc1cc(C)n(C2CCCN(C(=O)CCNS(C)(=O)=O)C2)n1 (stereo not given) | 0.7954
43 | CCCn1[nH]cc/c1=N\C(=O)CN1CCCC1c1cccn1C (stereo not given) | -13.94
44 | O=C(O)c1cccc(C2CCCN(S(=O)(=O)C3CC3)C2)c1 (stereo not given) | 5.769
45 | CN(C)CCN(C)C1CCCN(C(=O)c2ccc(Cn3ccnc3)o2)C1 (stereo not given) | -5.736
46 | CCOCCn1nc(C)cc1C(=O)N1CC[C@](C)(O)[C@H](C)C1 | -22.18
47 | Cc1cc(C(=O)N(C)C(C)CC(C)C)on1 (stereo not given) | -13.06
48 | CC1CCN(CCNC(=O)c2ccn(-c3ccccc3)n2)CC1 | 84.83
49 | c1cncc(NCCNC2CCSC2)c1 (stereo not given) | 14.04
50 | Cc1nc(C)n(C2CCCN(C(=O)c3cccc4cn[nH]c34)C2)n1 (stereo not given) | 1.609
51 | c1ccc2sc(N3CCCC(Cn4cncn4)C3)nc2c1 (stereo not given) | 2.326
52 | CCn1ccnc1CN1CCC(CCC(=O)Nc2ccccc2Cl)CC1 | 11.39
53 | COCCOc1ncccc1C(=O)N(C)c1nccs1 | -66.02
54 | CC(C)CNC(=O)[C@H]1CCS(=O)(=O)[C@@H]2CN(Cc3cccnc3)C[C@H]12 | 94.11

Row | SMILES | Percent Effect [%]
55 | CN(C)[C@H]1CCCCN(Cc2ccccc2Cn2cccn2)C1 | 11.28
56 | CN1CC(=O)N(c2ccccc2)CC12CCN(S(C)(=O)=O)C2.O=C(O)C(F)(F)F (stereo not given) | 10.77
57 | CN1C(=O)C2(CCN(S(=O)(=O)C3CC3)CC2)c2ccccc21 | -8.422
58 | COCCC(=O)N[C@H]1CN(c2nc(C)c3c(n2)CCCC3)C[C@@H]1C1CC1 | 40.93
59 | Cn1c(C(=O)N2CCc3[nH]cnc3C2C(=O)O)ccc1-c1ccccc1 (stereo not given) | 10.75
60 | O=C(NCC(CO)Cc1cccc(OC(F)(F)F)c1)c1cnccn1 (stereo not given) | 103
61 | Cc1nc(C)n(CC2CCCN2CCCc2nc3ccccc3o2)n1 (stereo not given) | 115.5
62 | c1csc(CCN2CCCC2c2noc(C3CC3)n2)c1 (stereo not given) | -13.07
63 | CS(=O)(=O)NCCN1CCOC2(CCc3ccccc32)C1 (stereo not given) | 9.722
64 | NCCSc1nccc(-c2cnc(C3CC3)nc2-c2ccco2)n1 | 112.5
65 | COc1cccc(NC(=O)N(CCO)C2CCc3ccccc32)c1 (stereo not given) | -4.61
66 | O=C(NCCNc1ccccn1)N1CCSCC1 | 1.97
67 | COC(=O)C1CN(CC(=O)Nc2cc(F)ccc2F)c2ccccc21 (stereo not given) | 6.543
68 | Clc1cccc(N2CCC(NCc3cc[nH]n3)C2)c1 (stereo not given) | -6.457
69 | CCSc1cc(C(=O)NCCC(=O)Nc2ccccn2)ccn1 | -16.79
70 | Cc1nc(C)n(CC2CCCN(CCc3ccccc3)C2)n1 (stereo not given) | 91.53
71 | Cc1cncc(C2CCCN2CCO)n1 (stereo not given) | 153.6
72 | CC(C)n1cnnc1CN(C)C(=O)C1CCCN(C2CCN(C)CC2)C1 (stereo not given) | 110.4
73 | COCCCN1CCCN(C(C)C(=O)Nc2cccc(I)c2)CC1 (stereo not given) | 23.62
74 | Cc1occc1C(=O)NCC(=O)NCCOc1ccc2c(c1)CCC2 | 29.83
75 | O=C(NCCC(O)c1cccs1)c1ccco1 (stereo not given) | -4.816
76 | CC(C)CN1CCC(c2nc3c([nH]2)CC(C)(C)CNC3=O)C1 (stereo not given) | -15.84
77 | CC(C)N1CCc2ncn(C(C)C)c2C1C(=O)N1CCN(C)CC1 (stereo not given) | -12.1
78 | Cc1cc(C)n(CC2CN(CC(=O)N3CCNC3=O)CCO2)n1 (stereo not given) | 88.91
79 | c1ccc2oc(C3CCN(Cc4ncon4)CC3)nc2c1 | -12.07
80 | O=C(c1ccc(NC2CC2)nc1)N1CCC(Nc2cccnn2)CC1 | 118.5
81 | CC(=O)N1Cc2ccnn2CC(C(=O)NCc2cccnc2)C1.O=C(O)C(F)(F)F (stereo not given) | 105.9

Row | SMILES | Percent Effect [%]
82 | Cc1cc(C(=O)N2CCN(Cc3ccco3)C(CCO)C2)cc(=O)[nH]1 (stereo not given) | -4.439
83 | COc1c(CNC2CCN(c3ncccn3)CC2)c(C(C)C)nn1C | -7.484
84 | CCN1CCN(C(=O)c2ccc3c(c2)CCCN3)[C@H]2CS(=O)(=O)C[C@H]21 | -2.171
85 | O=C(O)[C@@H]1CN(Cc2c[nH]c(CC3CCCC3)n2)C[C@H]1c1ccncc1 | -4.479
86 | Cn1ccnc1SCCNC(=O)Cn1cnc2ccccc2c1=O | 4.017
87 | NC(=O)CSc1ccccc1NCc1nc(Cc2ccccc2)no1 | -16.37
88 | Cc1ncc(C(=O)Nc2cncnc2N(C)C)c(Cl)c1Cl | -6.041
89 | Cc1cnccc1CN(C)C1CCN(c2ncnc3[nH]cnc23)CC1 | -3.937
90 | CCC[C@H]1CN(Cc2ccc(N(C)C)nc2)C[C@@H]1NC(=O)CO | -10.52
91 | Cc1cc(NCC2CCN(c3ccccc3)C2)n2ncnc2n1 (stereo not given) | 0.02222
92 | C[C@@H]1CN2C[C@H](O)CC2CN1Cc1ccc2nccnc2c1 (stereo not given in full) | 113.8
93 | O=C(CN1CCOC(Cn2cccn2)C1)NCCc1ccc(F)cc1 (stereo not given) | -2.964
94 | Cc1ccc(C)c(C(NC(=O)C(C)(C)C)c2cccnc2)c1 (stereo not given) | 4.189
95 | Cc1noc(OCc2csc(C)n2)n1 | 2.505
96 | COc1ccc(-c2cnc3c(c2)CN(C2CC2)C(=O)CCN3)cc1 | 106.7
97 | CN(CCCc1ccc(C(F)(F)F)cc1)Cc1nccn1C | -12.04
98 | CC(=O)N(C)CC(=O)NC1(c2ccc(Cl)c(Cl)c2)CC1 | -1.911
99 | Cc1ccc2nc(CN3CCN(C4CCCC4)C(=O)C3)cc(O)c2c1 | 1.578
100 | Cl.Cl.c1ccc(-c2cnc3n2CCNC32CCNCC2)cc1 | -2.159
101 | Cn1cc(CN2CCc3onc(C(=O)Nc4cccnc4)c3C2)cn1 | 104.3
102 | Cc1nc(C2CCCN(C(=O)CCCOc3cccc(F)c3)C2)no1 (stereo not given) | -2.46
103 | CCOCc1ccc(NC(=O)C(C)C)cc1 | 2.83
104 | Cc1cccc(-n2cnc(Cl)c2CO)c1 | 116.1
105 | CCNC(=O)N1CCC(c2ccccc2)C1 (stereo not given) | 124.1
